Only some compounds are listed: those with a hit (about 2.1% of all), similar ones and a draw of the others.
FUS yeast rescue – qHTS for Suppressors of FUS Proteinopathy: Primary screen using FUS-linked yeast assay; S. cerevisiae FUS-expressing, growth rescue, OD600, 24 h; Potency, µM (doses to about 76.6 µM), most hits filed as activators; 390,000 compounds, 0.24% hits; AID 1347120, 2019; note: nearly all actives have a fitted effect of over 55% in size
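FUS-expressing yeast, raffinose-pregrown, induced in 2% galactose minimal medium at OD 0.005; compounds in a dilution series, 24hr at 30C. Growth restoration read as absorbance at 600 nm. CP55940 positive control, DMSO negative.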
aSyn rescue – qHTS of alpha-syn Inhibitors. Yeast expressing alpha-synuclein, growth rescue, BacTiter-Glo, 24 h. Potency, µM (highest dose often 46.1 µM), hits mostly activators. 370,000 compounds, 0.14% hits; note: nearly all actives have a fitted effect of over 65% in size
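Galactose-induced alpha-syn yeast (OD600=0.02, raffinose-pregrown) + pinned cpd, 24 hr, 30 deg C; growth by BacTiter-Glo luminescence. Growth restoration scores as activation.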
TDP-43 yeast inh – qHTS of TDP-43 Inhibitors | Potency, µM (titrated, usually from 46.1 µM), usual class: activators | TDP-43 expressing yeast growth rescue, BacTiter-Glo, 24 h | 410,000 compounds, 1.8% hits; note: nearly all actives have a fitted effect of over 50% in size
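Galactose-induced TDP-43 yeast, OD600=0.02, compound pinned; 24 hr, 30 deg C; BacTiter-Glo luminescence for growth. Inhibitors of TDP-43 toxicity read as activators.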
Abeta rescue – qHTS for compounds that reverse cellular toxicity of Amyloid beta (A-beta) peptide in yeast: Primary Screen; Potency, µM (titrated, usually from 46.1 µM), hits mostly activators; yeast expressing A-beta42, growth rescue, OD600, 48 h; response scale: 0% DMSO, 100% iron-clioquinol control; 410,000 compounds, 0.063% hits; AID 1347071, 2019; note: nearly all actives have a fitted effect of over 55% in size
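Growth rescue measured by 600 nm absorbance after 48 h yeast culture at 30 C with compound. Values normalized between DMSO and an equimolar ferric chloride plus clioquinol control.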
Of the large screens only hits and unclear results are named; the others gave an inactive call. Calls come from the whole dose curve; as a rule, active = well fitted curve in the direction sought with a large enough effect; inconclusive = small, poorly fitted or top-dose-only effect, or another doubt; inactive = no such curve, though single readings can be large; an effect the other way counts as inactive or inconclusive.

COc1ccc(/C=C\c2onc(C)c2S(=O)(=O)N2CCC(C(=O)Nc3ccccc3OC)CC2)cc1	FUS yeast rescue 13µM (no result: aSyn rescue)
O=[N+]([O-])c1cccc(N/N=C/c2cccc(O)c2O)c1	TDP-43 yeast inh 13µM
Cc1ccsc1CN(C(=O)c1ccc(OCC(C)C)cc1)C1CCS(=O)(=O)C1 (stereo unspecified)	TDP-43 yeast inh inconclusive (no result: aSyn rescue)
Cc1ccc(CSc2nc(=O)c3c(C)cc(C)nc3n2C2CC2)cc1	FUS yeast rescue inconclusive, TDP-43 yeast inh 3.16µM (no result: aSyn rescue)
CN(CC(=O)Nc1cccc(F)c1)C(=O)c1sccc1-c1ccccc1	none
Cc1ccccc1C(=O)Nc1sc2c(c1C(=O)N1CCC(C)CC1)CCC(C)C2 (stereo unspecified)	none (no result: aSyn rescue)
O=C(OCC(=O)N1CCCc2ccccc21)c1ccccc1[N+](=O)[O-]	TDP-43 yeast inh 35µM (no result: FUS yeast rescue)
COc1ccc(-c2oc3c(c2C#CC2(O)CCCCC2)C(OC(C)=O)CCC3)cc1 (stereo unspecified)	FUS yeast rescue inconclusive, TDP-43 yeast inh 20µM
CCCCC1CCC(C(=O)N2CC(=O)Nc3ccc(Cl)cc3C2c2ccc(F)cc2)CC1 (stereo unspecified)	Abeta rescue inconclusive (no result: aSyn rescue)
CC(=O)OCc1c(-c2ccccc2)c2cc([N+](=O)[O-])ccc2n1C	none
CC(C(=O)Nc1ccccc1C(F)(F)F)n1nc(-c2ccccc2)c2c(c1=O)CCCC2 (stereo unspecified)	TDP-43 yeast inh 35µM (no result: aSyn rescue)
Cc1ccc(-c2ccc(CCC(=O)O)n2NC(N)=S)cc1	none
Cc1ccc(CNC(=O)CSc2c3c(nc4cc(Cl)ccc24)CCCC3)o1	FUS yeast rescue inconclusive, TDP-43 yeast inh 16µM
CCC(C(=O)N1CCN(c2ccc(OC)cc2)CC1)n1nc(C)n2c(cc3occc32)c1=O (stereo unspecified)	FUS yeast rescue inconclusive (no result: aSyn rescue)
COc1ccc(-c2ccc(C(=O)NCc3ccncc3)c3occc23)c(C)c1	none
COc1ccc([C@H]2Cc3cccc(O)c3C(=O)O2)cc1O	TDP-43 yeast inh 11µM
Cc1ccc(N2CCN(C(=O)c3ccccc3Br)CC2)c(C)c1	TDP-43 yeast inh 16µM
O=C(Oc1ccc(=O)n(-c2ccccc2)n1)c1ccc(F)cc1	TDP-43 yeast inh 22µM
Cc1cc2ccc(Cl)nc2nc1C	none (no result: FUS yeast rescue, TDP-43 yeast inh, Abeta rescue)
Cc1cc(S(=O)(=O)Nc2ccc3ccccc3c2)c(C)s1	aSyn rescue 18µM, TDP-43 yeast inh inconclusive
CCOC(=O)C(=CNNc1ccccc1)C(=O)OCC	aSyn rescue inconclusive, TDP-43 yeast inh 13µM
O=C(NCCc1ccccc1)c1cnc2sc(N3CCOCC3)nn2c1=O	none (no result: aSyn rescue)
CNC(=O)C1CCC(Cn2c(=O)c3sccc3n(CC(=O)Nc3ccc(C)c(F)c3)c2=O)CC1 (stereo unspecified)	none (no result: aSyn rescue)
O=C(Nc1ccccc1F)c1ccc(CSc2ccccc2)o1	TDP-43 yeast inh 13µM
Nc1ccc(-c2nc3ncccc3o2)cc1	aSyn rescue 16µM, Abeta rescue inconclusive
COC1=C[C@H](C(=O)NC2CCN(Cc3ccccc3)CC2)[C@@]2(C)Cc3ccccc3[C@H]2CC1=O	none (no result: aSyn rescue, TDP-43 yeast inh, Abeta rescue)
Cc1cccn2c(=O)c(/C=N/O)c(NCc3ccccc3)nc12	none
COc1cc(OC)cc(C(=O)Nc2sc3c(c2C(N)=O)CCC3)c1	aSyn rescue 3.5µM
O=C(CSc1c2c(nc3ccc(Cl)cc13)CCCC2)N1CCN(c2cccc(Cl)c2)CC1	FUS yeast rescue inconclusive, TDP-43 yeast inh 16µM (no result: aSyn rescue)
Cc1ccc(Nc2nc(-c3ccccc3)nc3ccccc23)cc1	TDP-43 yeast inh 13µM
O=C(Nc1ccc(Cl)cc1Cl)c1cnn2c1NC(=C1CC1)C=C2C(F)F	none (no result: FUS yeast rescue, TDP-43 yeast inh, Abeta rescue)
c1ccc2c(c1)CCN(c1ncnc3nc[nH]c13)C2	none
O=c1c(Sc2ccccc2)c(C(F)(F)F)[nH]n1-c1ccccc1	TDP-43 yeast inh 14µM (no result: aSyn rescue)
O=C1CSC(c2ccc(Cl)c(Cl)c2)N1c1nccs1 (stereo unspecified)	TDP-43 yeast inh 14µM
CCOC(=O)c1c(-c2ccccc2)oc2ccc(O)cc12	TDP-43 yeast inh inconclusive
CCc1ccc(NC(=O)CSc2nccn2-c2cccc(C)c2C)cc1	aSyn rescue inconclusive, TDP-43 yeast inh 32µM
Cc1cccc(N2CCN(C(=O)Cn3nc(Cc4cccnc4)c4ccccc4c3=O)CC2)c1C	none (no result: aSyn rescue)
CC1CCc2c(C(=O)Nc3ccc(N4CCOCC4)cc3)csc2C1 (stereo unspecified)	TDP-43 yeast inh 7.1µM
O=C(/C=C/c1cccc([N+](=O)[O-])c1)c1ccc([N+](=O)[O-])o1	none
CCc1ccc(OCC(=O)NNC(=S)NC(=O)C2CCCCC2)c(Br)c1	aSyn rescue 7.1µM, TDP-43 yeast inh 18µM, Abeta rescue 7.9µM
COCCCN1C(=O)[C@H](CC(=O)NCCCCc2ccccc2)[C@]2(C(=O)OC)CCCCC=C12	none (no result: aSyn rescue, TDP-43 yeast inh, Abeta rescue)
Cc1cccc(-n2nc([N+](=O)[O-])c(=NCc3cccnc3)n2O)c1	TDP-43 yeast inh inconclusive
